Among the data in PubChem BioAssay (NCI) are growth values, retold here.

Structures are written as SMILES. Compounds without any hit were thinned out: in the full panel of roughly 83,000, 20% have a hit.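 In brief: 96-well plates, 48 h treatment, single concentration, percent growth endpoint.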 Unmarked numbers belong to inactive results. Activity calls are given as the source filed them.

In the test the test system is HCC-2998 colon. Nature of the test: NCI-60 one-dose screen, 48 h (100 = growth as untreated, 0 = no growth, -100 = all killed). The following applies: 10 µM. How it is done: Growth inhibition of the HCC-2998 human tumor cell line is measured as a screen for anti-cancer activity. Cells are grown in 96 well plates and exposed to the test compound for 48 hours. Compounds are tested at a single concentration, which is 10^-5 M for most compounds. The reported endpoint is percent growth (GI% or GIPRCNT), where numbers from 0 - 100% represent growth inhibition, and numbers from -100% - 0 represent cell death. For example, a value of 40 represents 60% growth inhibition. A value of 0 means no net growth occurred over the course of the experiment. A value of -40 indicates 40% of cells at the beginning of the experiment died by the end of the experiment. A value of -100 means all cells are dead at the end of the experiment.
NCI-60 Human Tumor Cell Lines Screen was performed using the standard one-dose NCI protocol, which is described in more detail at https://dtp.cancer.gov/discovery_development/nci-60/default.htm.
Compounds with GIPRCNT values below 10 were considered active. Activity score was based on GIPRCNT using the following formula: […]
Score is 0 for GIPRCNT values of 100 or above, 50 for GIPRCNT values of 0, and 100 for GIPRCNT values of -100.
Regarding `CC(C)(C#N)Nc1ccccc1`, the growth is 119%.
To `COc1ccc(C2=NN(C(=O)c3ccc(S(C)(=O)=O)cc3)C(c3ccc(OC)c(OC)c3)C2)c(OC)c1` (stereo not given) belongs 102%.
To `O=C1/C(=C\c2ccc(Cl)cc2)CN(C(=S)Nc2ccccc2)C/C1=C\c1ccc(Cl)cc1` belongs -89% (active); to `O=C(Nc1cccc(-n2cc(-c3ccncc3)c(-c3cc(O)cc(Cl)c3)n2)c1)c1ccc(N2CCOCC2)c(C(F)(F)F)c1`, -3.65% (active).
Take `O=C1/C(=C/c2ccc(Cl)cc2)SC(=Nc2ccc(Cl)cc2)N1Cc1nc2ccccc2[nH]1`: the growth is 62%.
To `CCOC(=O)CNC(=O)CCCCSc1ncnc2nc[nH]c12` belongs -18% (active); to `COc1cccc(-c2cc(-c3cccc(NS(C)(=O)=O)c3)nc(N)c2C#N)c1O`, -25.3% (active); to `CSc1nc(=O)n(Cc2ccc(F)cc2)c(=O)n1Cc1ccc(C)cc1`, 95.5%.
Regarding `Clc1ccccc1N=Cc1ccc2c(c1)OCO2`, the growth was 103%.
In the case of `O=C(Nc1cccc(-n2cc(-c3ccncc3)c(-c3ccc(O)c(Cl)c3)n2)c1)c1ccc(N2CCOCC2)c(C(F)(F)F)c1` it was 23.6%; in that of `COC(=O)C1=NNC(=S)N(c2cc(C)[nH]n2)C(=O)C1`, 93.6%.
Consider `COc1cc(Nc2ncnc(Nc3ccc4c(n3)NC(=O)C(C)(C)O4)n2)cc(OC)c1OC`, for which the growth was 79.1%.
Regarding `N#CC1=C(Nc2ccccc2Cl)SC(c2ccccc2O)NC1=O` (stereo not given), the growth was 109%.
To `COc1ccc(OC)c(/C=C/c2nc(SCc3ccccc3)n(-c3ccc(Cl)cc3)n2)c1` belongs 73.1%; to `Cn1c(C(N)=O)cc2c1-c1nc(Nc3ccccc3)ncc1CCC2`, 73.1%; to `O=C1/C(=C/c2ccc([N+](=O)[O-])s2)Oc2ccccc21`, -71.4% (active).
In the case of `CS(=O)(=O)Nc1ccc(Nc2c3ccccc3nc3cc([N+](=O)[O-])ccc23)cc1` it was 32.3%; in that of `CCC(=O)N1C/C(=C/c2ccc(OC)cc2)C(=O)/C(=C/c2ccc(OC)cc2)C1`, -84% (active).
Take `COc1cc(/C=C2\Oc3cc(OCC(=O)c4ccccc4)ccc3C2=O)cc(OC)c1OC`: the growth is 120%.
In the case of `CN1CCCNc2c(c(=O)c2=O)NCCCN(C)CCCNc2c(c(=O)c2=O)NCCCN(C)CCCNc2c(c(=O)c2=O)NCCCN(C)CCCNc2c(c(=O)c2=O)NCCCN(C)CCCNc2c(c(=O)c2=O)NCCCN(C)CCCNc2c(c(=O)c2=O)NCCCN(C)CCCNc2c(c(=O)c2=O)NCCC1` it was 70.6%; in that of `Nc1ccccc1NC(=O)CCCCC(=O)Nc1ccc2c(c1)/C(=C/c1ccc[nH]1)C(=O)N2`, 87.5%; in that of `COc1ccc(C2CC(c3ccc(N(C)C)cc3)=NN2c2ccc(S(N)(=O)=O)cc2)cc1` (stereo not given), 75%.
To `CCCCCCN1CCN(Cc2ccc(N(CC)CC)cc2)C(=O)C1=O` belongs 52%.
Regarding `COc1ccc(/C=C/C(C)=N/OCC(=O)O)cc1`, the growth is 105%.
In the case of `c1ccc(CP(Cc2ccccc2)c2ccccc2)cc1` it was 101%; in that of `COC(=O)C(=C\c1ccc2c(c1)OCO2)/C(=C/c1ccc2c(c1)OCO2)C(=O)OC`, 94.6%; in that of `CC(C)N(CCNc1nc(C(Cl)(Cl)Cl)nc2cc(Cl)ccc12)C(C)C`, -50.2% (active).
Consider `CC12O[C@H](C[C@@H](OC(=O)c3ccccc3)[C@H]1O)n1c3ccccc3c3c4c(c5c6ccccc6n2c5c31)C(=O)NC4=O`, for which the growth was 87.2%.
Regarding `O=C1/C(=C\c2ccccc2)CN(C(=O)c2ccccc2)C/C1=C\c1ccccc1`, the growth is -77.9% (active).
In the case of `CCN(CC)CCCOCCCNc1cc(OC)cc2cccnc12` it was 83.9%; in that of `COc1ccc(-c2csc(NC(=O)CSc3nc(C)c(-c4ccccc4)n3Nc3ccccc3)n2)cc1`, 78.7%; in that of `C#Cc1ccc(-n2c(/C=C/c3ccc4ccccc4c3)nc3ncccc3c2=O)cc1`, 31.1%.
In the case of `O=c1cc(-c2ccccc2)[nH]n1-c1nc2ccccc2[nH]1` it was 59.3%; in that of `CN(C)N=Nc1nn(C(=O)Nc2ccc(Cc3ccccc3)cc2)c2ccccc12`, 10.1%.
In the case of `CC(=O)CSC(C)=O` it was 110%; in that of `Cc1cc(C)c(CCc2cc(C)c(C)cc2C)cc1C`, 101%; in that of `Cc1ccc(Nc2cc(C)nc(NCCCNc3ccnc4cc(Cl)ccc34)n2)cc1`, -86.3% (active).
For `CN(C)CCOc1nc2ccccc2c2c1-c1ccc(Cl)cc1C2=O`, the growth is -53.6% (active).
In the case of `COc1ccc(OC)c2c1C(=O)CC2C` (stereo not given) it was 113%; in that of `COc1ccc(-c2cc(/C=C/C(=O)c3cc(OC)c(OC)c(OC)c3)[nH]n2)cc1OC`, -75.7% (active).
